Measurements reported in PubChem BioAssay AID504895 (National Center for Advancing Translational Sciences (NCATS), 2011).
Results filed as inconclusive are left out. Activity calls are given as the source filed them. Calls follow the shape of the dose curve; as a rule, active = well fitted curve in the direction sought with a large enough effect; inconclusive = small, poorly fitted or top-dose-only effect, or another doubt; inactive = no such curve, though single readings can be large or run the other way.

Target: Protein phosphatase EYA2 (Homo sapiens) (UniProt O00167)
Sequence (O00167 whole entry, looked up): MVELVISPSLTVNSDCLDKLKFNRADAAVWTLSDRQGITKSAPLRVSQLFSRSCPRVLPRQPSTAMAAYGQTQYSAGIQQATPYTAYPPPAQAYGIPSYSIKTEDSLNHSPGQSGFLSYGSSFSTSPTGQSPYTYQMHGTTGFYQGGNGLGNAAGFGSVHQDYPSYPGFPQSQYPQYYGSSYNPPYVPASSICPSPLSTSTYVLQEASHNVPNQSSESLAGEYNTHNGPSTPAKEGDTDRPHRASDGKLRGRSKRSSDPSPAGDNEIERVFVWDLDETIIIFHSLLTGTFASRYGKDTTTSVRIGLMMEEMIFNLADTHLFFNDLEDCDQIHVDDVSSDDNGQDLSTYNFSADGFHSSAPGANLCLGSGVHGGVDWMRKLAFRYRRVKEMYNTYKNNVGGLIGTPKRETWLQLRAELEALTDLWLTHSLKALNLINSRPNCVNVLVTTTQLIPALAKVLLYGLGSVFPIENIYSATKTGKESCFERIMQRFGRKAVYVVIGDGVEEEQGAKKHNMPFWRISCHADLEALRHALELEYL
Assay: Inhibitors of Eya2ED: Hit Confirmation in Primary Screen
Settings: Recombinant Eya2ED, OMFP fluorescence phosphatase assay; series mostly up to 76.9 µM
Method in brief: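 Hits were retested as 12-point titrations. Compound sat 10 min at ambient with Eya2 (0.2 uM in dispense) in HEPES pH 7.5 buffer with NaCl, MgCl2, BSA and DTT, then OMFP substrate (50 uM in dispense) was added. Dephosphorylation was read by fluorescence at 485/525 nm after a further 10 min.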

Potency, inactive:
CC(C1CC1)N(C(=O)c1ccccc1O)c1ccccc1 (stereo unspecified)
Cc1cc(/C=C2\SC(=S)NC2=O)cc(C)c1O
Cn1cccc1CC(=O)NNC(=S)NC(=O)c1ccc(F)cc1
Cc1ccc(C(=O)NCc2ccc(Cl)cc2)o1
O=C(CCCN=C1NS(=O)(=O)c2ccccc21)OCc1ccc(F)cc1
Cc1cc(C(=O)Nc2ccc(N3CCCCC3)cc2)no1
Cc1nn(C)c(C)c1NC(=O)Nc1ccc(Cl)c(Cl)c1
CCOc1ccc(NC(=O)COC(=O)CN2CCCCCC2=O)cc1
Cn1c(=O)c(C(=O)Nc2ncccc2O)c(O)c2ccccc21
O=C(COC(=O)c1ccccc1Nc1cccc(C(F)(F)F)c1)NCc1ccco1
O=C(C1CCC(=O)N(C2CCCC2)C1)N1CCC(Oc2cccc(F)c2)CC1 (stereo unspecified)
Oc1oc(C=Nc2ccc(F)cc2F)c2ccccc12
CCOC(=O)c1[nH]c(C)c(C(=O)OCC(=O)Nc2sc3c(c2C#N)CCCCC3)c1C
O=C(O)C1CC(=O)N(c2ccc(Br)cc2)C1 (stereo unspecified)
CS(=O)(=O)c1ccc2nc(NC(=O)c3cccc([N+](=O)[O-])c3)sc2c1
COc1ccc(CCNC(=O)CCSc2nc(-c3ccco3)cc(C(F)(F)F)n2)cc1OC
COc1ccc(-c2noc(CCC(=O)NC3CCCCC3)n2)cc1OC
CC(=O)c1ccc(NC(=O)C2(c3ccccc3)CC2(Cl)Cl)cc1 (stereo unspecified)
CC1(c2ccccc2Cl)NC(=O)N(CC(=O)N2CCc3ccccc3C2)C1=O (stereo unspecified)
CC1CN(S(=O)(=O)c2ccc(C(=O)Nc3nnc(-c4ccco4)o3)cc2)CC(C)O1 (stereo unspecified)
O=C(NN=C1CCCC1)c1[nH]c2ccc(Br)cc2c1-c1ccccc1
N=C(N)SCc1ncccc1O
CC(NC(=O)COC(=O)C1CC1C)c1cccc(Cl)c1 (stereo unspecified)
Cc1ccc(Nc2nc(N)nc(CSc3ncccn3)n2)cc1
O=C(Cc1coc2cc(O)ccc12)NNC(=O)c1ccc(Br)s1
COc1cccc(-c2cc(C(F)(F)F)nc(N3CCN(c4ccccc4)CC3)n2)c1
COC(=O)c1ccc(Cn2cc([N+](=O)[O-])cn2)cc1
Cc1ccc(NC(=O)c2sc(N)nc2-c2ccc([N+](=O)[O-])cc2)cc1C
COc1ccc(/C=C(\C#N)C(=O)OCC(=O)N2CC(C)OC(C)C2)cc1 (stereo unspecified)
C=CCOc1ccc(/C=C/C(=O)OCC(=O)N2CCCc3ccccc32)cc1
Cc1ccc(N(CC(=O)N2CCOCC2)S(C)(=O)=O)cc1Cl
